“And” between values parts separate entries of the source, which are not always exact repeats. Identical values can stand only once. Inconclusive results are not listed. A call without a number means that no potency is given here. Where a structure was tested more than once in an assay, its records may differ in their call. The source made the active and inactive calls. Unless noted, calls come from the whole dose curve; as a rule, active = well fitted curve in the direction sought with a large enough effect in the repeat runs; inconclusive = weak or mixed curves; inactive = no such curve, though single readings can be large; an effect the other way counts as inactive or inconclusive.
What was measured:
[1] = qHTS RealTime-Glo MT Cell Viability Assay in HEK293 cells - 0 hour (AID 1224880); note: nearly all actives have a fitted effect of over 45% in size; note: potency is the fitted concentration of half-maximal effect
Procedure, shortened: (§1)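 600 cells/well were plated with the nonlytic NanoLuc/prosubstrate reagent, pre-incubated 5 h, then given 23 nL of compound in DMSO. Incubation at 37 C for 40 h, with luminescence from viable-cell-reduced substrate read repeatedly from 0 h.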

[2] = A CellTox Green Cytotoxicity Assay to monitor cytotoxicity in HEK293 cells - 32 hour (AID 1224881); note: nearly all actives have a fitted effect of over 40% in size; note: potency is the fitted concentration of half-maximal effect
Procedure, shortened: (§2)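 HEK293 cells, 600/well, were preincubated 5 hours and then exposed to compounds at 37 C for up to 40 hours. A cell-impermeant cyanine dye staining dead-cell DNA was read by fluorescence at 0, 8, 16, 24, 32 and 40 h time points.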

[3] = A CellTox Green Cytotoxicity Assay to monitor cytotoxicity in HepG2 cells - 0 hour (AID 1224882); note: nearly all actives have a fitted effect of over 35% in size; note: potency is the fitted concentration of half-maximal effect
Procedure, shortened: (§3)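 HepG2 cells, 600/well, preincubated 5 h with CellTox Green dye, then exposed to Tox21 compounds in DMSO at 37 C for up to 40 h. Dead-cell DNA fluorescence read at the indicated time point.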

[4] = A CellTox Green Cytotoxicity Assay to monitor cytotoxicity in HEK293 cells - 8 hour (AID 1224884); note: nearly all actives have a fitted effect of over 35% in size; note: potency is the fitted concentration of half-maximal effect
Procedure, shortened: as §2

[5] = qHTS RealTime-Glo MT Cell Viability Assay in HEK293 cells - 24 hour (AID 1224886); note: nearly all actives have a fitted effect of over 50% in size; note: potency is the fitted concentration of half-maximal effect
Procedure, shortened: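 Luminescence generated by NanoLuc from substrate produced by living HEK293 cells served as the viability signal. Each value reflects the reading at its stated time point during continuous 40 h compound exposure at 37 C.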

[6] = qHTS RealTime-Glo MT Cell Viability Assay in HEK293 cells - 8 hour (AID 1224887); note: top concentration of the series differs between compounds; nearly all actives have a fitted effect of over 50% in size
Procedure, shortened: as §1

[7] = A CellTox Green Cytotoxicity Assay to monitor cytotoxicity in HEK293 cells - 16 hour (AID 1224888); note: nearly all actives have a fitted effect of over 35% in size
Procedure, shortened: as §2

[8] = qHTS RealTime-Glo MT Cell Viability Assay in HepG2 cells - 0 hour (AID 1224889); note: nearly all actives have a fitted effect of over 50% in size; note: potency is the fitted concentration of half-maximal effect
Procedure, shortened: (§4)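 Tox21 10K library screened in qHTS format on HepG2 cells carrying RealTime-Glo reagents. Compounds were added after a 5 h preincubation, and the luminescent signal from continuous culture was measured repeatedly during 40 h treatment.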

[9] = A CellTox Green Cytotoxicity Assay to monitor cytotoxicity in HepG2 cells - 8 hour (AID 1224890); note: nearly all actives have a fitted effect of over 45% in size; note: potency is the fitted concentration of half-maximal effect
Procedure, shortened: as §3

[10] = qHTS assay to identify small molecule antagonists of the estrogen receptor alpha (ER-alpha) signaling pathway using the BG1 cell line in the presence of 0.1 nM 17-beta-estradiol - cell viability counter screen (AID 1259241); note: nearly all actives have a fitted effect of over 40% in size
Procedure, shortened: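 CellTiter-Fluor read (30 min, 37C) on ER-alpha/ERE-luc VM7Luc4E2 cells; 22 hr compound treatment; agonist 0.1 nM E2 final; same-well multiplex.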

[11] = qHTS assay to identify small molecule antagonists of the androgen receptor (AR) signaling pathway using the MDA cell line in the presence of 0.5 nM R1881 - cell viability counter screen (AID 1259242); note: nearly all actives have a fitted effect of over 45% in size; note: potency is the fitted concentration of half-maximal effect
Procedure, shortened: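 MDA-kb2 cells (MMTV-luciferase, AR/GR responsive) were treated with compounds plus 0.5 nM R1881 (final) for 16 hr at 37C, 0% CO2. Viability was then read in the same wells as live-cell protease fluorescence (CellTiter-Fluor, 30 min).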

[12] = target: Androgen receptor (Homo sapiens) (UniProt P10275); assay: qHTS assay to identify small molecule antagonists of the androgen receptor (AR) signaling pathway using the MDA cell line in the presence of 0.5 nM R1881 (AID 1259243); note: nearly all actives have a fitted effect of over 50% in size; note: potency is the fitted concentration of half-maximal effect
Androgen receptor (Homo sapiens), sequence (P10275 whole entry, looked up): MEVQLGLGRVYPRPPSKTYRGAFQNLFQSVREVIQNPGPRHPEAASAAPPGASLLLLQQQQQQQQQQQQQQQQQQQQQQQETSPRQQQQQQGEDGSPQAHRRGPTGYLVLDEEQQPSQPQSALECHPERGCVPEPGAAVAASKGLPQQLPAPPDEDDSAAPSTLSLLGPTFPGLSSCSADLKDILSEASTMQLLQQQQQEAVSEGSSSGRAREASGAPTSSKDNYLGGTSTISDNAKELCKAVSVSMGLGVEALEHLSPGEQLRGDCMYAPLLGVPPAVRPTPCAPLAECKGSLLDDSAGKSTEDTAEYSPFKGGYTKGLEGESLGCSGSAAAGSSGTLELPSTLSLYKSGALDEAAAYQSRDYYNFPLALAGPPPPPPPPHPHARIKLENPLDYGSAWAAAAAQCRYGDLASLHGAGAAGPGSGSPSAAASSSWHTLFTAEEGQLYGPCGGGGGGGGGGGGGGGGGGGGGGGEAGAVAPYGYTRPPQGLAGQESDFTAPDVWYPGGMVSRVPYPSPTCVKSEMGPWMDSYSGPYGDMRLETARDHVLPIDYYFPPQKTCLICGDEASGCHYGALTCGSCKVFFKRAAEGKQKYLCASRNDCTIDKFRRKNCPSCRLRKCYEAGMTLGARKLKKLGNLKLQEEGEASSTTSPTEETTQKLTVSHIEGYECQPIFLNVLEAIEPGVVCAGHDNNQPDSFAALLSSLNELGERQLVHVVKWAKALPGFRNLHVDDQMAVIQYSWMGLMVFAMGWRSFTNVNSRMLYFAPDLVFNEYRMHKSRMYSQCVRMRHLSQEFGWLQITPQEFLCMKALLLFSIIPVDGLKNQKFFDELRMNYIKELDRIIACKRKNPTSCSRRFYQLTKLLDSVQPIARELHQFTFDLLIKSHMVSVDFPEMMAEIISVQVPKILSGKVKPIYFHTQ
Procedure, shortened: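 MDA-kb2 cells (MMTV-luciferase, responsive to AR and GR) at 3,000/well, rested 5 h at 37C, 0% CO2, then given compounds plus 0.5 nM R1881 (final) for 16 hr. Luciferase read with ONE-Glo after 30 min at room temperature.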

[13] = target: Estrogen receptor (Homo sapiens) (UniProt P03372); assay: qHTS assay to identify small molecule antagonists of the estrogen receptor alpha (ER-alpha) signaling pathway using the BG1 cell line in the presence of 0.1 nM 17-beta-estradiol (AID 1259244); note: nearly all actives have a fitted effect of over 50% in size; note: potency is the fitted concentration of half-maximal effect
Estrogen receptor (Homo sapiens), sequence (P03372 whole entry, looked up): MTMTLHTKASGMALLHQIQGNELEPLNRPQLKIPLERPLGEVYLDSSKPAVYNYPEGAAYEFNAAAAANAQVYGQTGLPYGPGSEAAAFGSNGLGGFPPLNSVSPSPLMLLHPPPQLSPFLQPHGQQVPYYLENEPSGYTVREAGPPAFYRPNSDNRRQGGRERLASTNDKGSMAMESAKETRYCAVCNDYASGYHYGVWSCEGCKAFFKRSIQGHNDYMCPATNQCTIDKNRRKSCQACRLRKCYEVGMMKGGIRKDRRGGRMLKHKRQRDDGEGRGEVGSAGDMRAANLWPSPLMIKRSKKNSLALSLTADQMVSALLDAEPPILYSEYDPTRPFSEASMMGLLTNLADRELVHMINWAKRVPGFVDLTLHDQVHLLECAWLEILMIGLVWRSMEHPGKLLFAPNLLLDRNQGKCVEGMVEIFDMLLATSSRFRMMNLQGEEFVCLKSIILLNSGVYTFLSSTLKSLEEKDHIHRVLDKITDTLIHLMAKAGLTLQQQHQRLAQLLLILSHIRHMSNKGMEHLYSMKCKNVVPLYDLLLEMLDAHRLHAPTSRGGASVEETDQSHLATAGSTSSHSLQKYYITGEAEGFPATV
Procedure, shortened: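 VM7Luc4E2 cells (endogenous full-length ER-alpha, 4×ERE-luciferase), kept 5 days in phenol red-free, charcoal-stripped FBS medium; 4,000 cells/well. Compounds added with 0.1 nM (final) 17beta-estradiol, 22 hr at 37C; luminescence read with ONE-Glo after 30 min.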

[14] = qHTS assay to identify small molecule HDAC inhibitors - cell viability counter screen (AID 1259365)
Procedure, shortened: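 To flag cytotoxic hits, 1,500 wild-type HCT-116 cells per well, plated the day before, receive test compounds for 2hr at 37 C before CellTiter-Glo reagent and a luminescence read.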

[15] = qHTS assay to identify small molecule agonists of the sonic hedgehog signaling (Shh) pathway - cell viability counter screen (AID 1259366); note: nearly all actives have a fitted effect of over 50% in size; note: potency is the fitted concentration of half-maximal effect
Procedure, shortened: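 Fluorescence from CellTiter-Fluor reports live cells in this counter screen. NIH/3T3-derived Gli1-Luc reporter cells receive test compounds for 24hr at 37C; reagent goes in at 23hr.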

[16] = qHTS assay to identify small molecule antagonists of the sonic hedgehog signaling (Shh) pathway - cell viability counter screen (AID 1259367); note: nearly all actives have a fitted effect of over 55% in size
Procedure, shortened: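 Seed 3T3 Gli1-Luc cells at 2,000 per well; incubate 4 hr; add compound in DMSO, then conditioned medium; incubate at 37C with 5% CO2; add CellTiter-Fluor after 23 hr; read fluorescence 1 hr later.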

[17] = qHTS assay to identify small molecule agonists of the sonic hedgehog signaling (Shh) pathway (AID 1259368; calls by dose curve;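 note: NIH/3T3-derived 3T3Gli1-Luc cells carrying a stable Gli1-driven firefly luciferase reporter; series mostly up to about 92 µM; nearly all actives have a fitted effect of over 15% in size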)
Procedure, shortened: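 NIH/3T3-derived 3T3Gli1-Luc cells with stably integrated Gli1-driven firefly luciferase, 2,000 cells/well, compounds added after 4 hr. Incubated 24 hr at 37C, 5% CO2; luminescence read after 30 min with luciferase reagent at room temperature.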

[18] = qHTS RealTime-Glo MT Cell Viability Assay in HepG2 cells - 16 hour (AID 1224885); note: nearly all actives have a fitted effect of over 50% in size
Procedure, shortened: as §4

[19] = qHTS assay to identify small molecule HDAC inhibitors (AID 1259364); note: top concentration of the series differs between compounds; nearly all actives have a fitted effect of over 45% in size
Procedure, shortened: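 Wild-type HCT-116 cells, plated overnight at 37 C, exposed to compounds 2 hr at 37 C; luminogenic HDAC-Glo substrate then added 30 min at room temperature. Luminescence reports relative endogenous class I/II HDAC activity.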

SMILES	Potency [1]	Potency [2]	Potency [3]	Potency [4]	Potency [5]	Potency [6]	Potency [7]	Potency [8]	Potency [9]	Potency [10]	Potency [11]	Potency [12]	Potency [13]	outcome [14]	Potency [15]	Potency [16]	Potency [17]	Potency [18]	Potency [19]
N#Cc1cc(Br)c(O)c(Br)c1	inactive	inactive	inactive	inactive	inactive	inactive	inactive	inactive	inactive	inactive	inactive	61.1 µM (active) and 46.8 µM (active)	61.1 µM (active) and 41.7 µM (active)	inactive	inactive	inactive	inactive		
CCN(CC)C(=O)SCc1ccc(Cl)cc1	inactive	inactive	inactive	inactive	inactive	inactive		inactive	inactive	inactive	inactive		inactive	inactive	inactive	inactive	inactive	inactive	
CC(C)(c1cc(Cl)c(O)c(Cl)c1)c1cc(Cl)c(O)c(Cl)c1	inactive	inactive	inactive	inactive	inactive	inactive			inactive	inactive	inactive			inactive	inactive	inactive	inactive	inactive	inactive
CC(C)=CC1C(C(=O)OCc2coc(Cc3ccccc3)c2)C1(C)C (stereo not drawn)	inactive	inactive	inactive	inactive	inactive	inactive	inactive	inactive	inactive	inactive	inactive		inactive	inactive	inactive	inactive	inactive		
CCC(C)c1ccc(O)cc1 (stereo not drawn)	inactive	43.6 µM (active)	inactive		inactive	inactive		inactive	inactive	inactive	inactive			inactive	inactive	inactive	inactive	inactive	inactive
c1ccc(N=Nc2ccccc2)cc1	inactive		inactive	inactive	inactive	inactive	inactive		inactive	inactive	inactive			inactive	inactive	inactive	inactive	inactive	
COc1ccc(C=O)cc1	inactive	inactive	inactive	inactive	inactive	inactive		inactive	inactive	inactive	inactive		inactive	inactive	inactive	inactive	inactive		
CCN(CC)C(=O)/C(Cl)=C(\C)OP(=O)(OC)OC	inactive	inactive	inactive	inactive	inactive	inactive			inactive	inactive	inactive	inactive	inactive	inactive	inactive	inactive	inactive	inactive	inactive
CN(C)C(=O)Nc1ccc(Cl)cc1	inactive	inactive	inactive	inactive	inactive	inactive	inactive	inactive	inactive	inactive	inactive			inactive	inactive	inactive	inactive		inactive
O=C(Nc1ccc(Br)cc1)c1cc(Br)cc(Br)c1O	24.5 µM (active)	38.9 µM (active) and inactive	inactive and 43.6 µM (active)	inactive and 38.9 µM (active)	inactive	inactive		21.8 µM (active)	inactive and 43.6 µM (active)	inactive	13.3 µM (active)		6.83 µM (active) and 10.9 µM (active)	inactive	30.5 µM (active)		inactive		
S=C1NCCN1	inactive	inactive	inactive	inactive	inactive	inactive			inactive	inactive	inactive			inactive	inactive	inactive	inactive		inactive
Brc1ccc(Oc2cc(Br)c(Br)cc2Br)c(Br)c1	inactive	inactive	inactive	inactive	38.9 µM (active)	inactive			inactive	inactive	inactive		inactive	inactive	inactive	inactive	inactive	inactive	inactive
Nn1cnnc1	inactive	inactive	inactive	inactive	inactive	inactive	inactive		inactive	inactive	inactive		inactive	inactive	inactive	inactive	inactive	inactive	
CCCCC(CC)COC(=O)c1ccc(C(=O)OCC(CC)CCCC)c(C(=O)OCC(CC)CCCC)c1 (stereo not drawn)	inactive	inactive	inactive	inactive	inactive	inactive		inactive	inactive	inactive	inactive	inactive		inactive	inactive	inactive	inactive	inactive	inactive

Reference: PubChem BioAssay (Tox21)
